Test results taken from PubChem BioAssay (NCATS).
Results filed as inconclusive are left out. The source made the active and inactive calls. Calls come from the whole dose curve; as a rule, active = well fitted inhibition curve with a large enough effect; inconclusive = small, poorly fitted or top-dose-only effect; inactive = flat fitted curve, though single readings scatter. Where a SMILES comes first, the peptide text is derived from it. [ ]: non-standard residue; d: D form. pGlu = O=C1CC[C@@H](C(=O)O)N1; Thz = O=C(O)[C@@H]1CSCN1

How the values were obtained:
Test in all cases: qHTS profiling for inhibitors of Plasmodium falciparum proliferation (AID 504749); note: nearly all actives have a fitted effect of over 60% in size
Conditions in all cases: P. falciparum in erythrocytes, SYBR Green DNA, 72 h; series mostly up to 28.7 µM
[1] = tested on: CP325
Outline: (§1)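 Readout was DNA-dye fluorescence from lysed cultures, ex 485/em 535 nm. Parasitized red cells had grown 72 h with compound; data scaled between 0.29 uM artemisinin and DMSO wells and corrected using vehicle-only plates.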

[2] = tested on: CP329
Outline: as §1

[3] = tested on: CP335
Outline: as §1

[4] = tested on: DFO2036
Outline: as §1

[5] = tested on: DIV14
Outline: as §1

[6] = tested on: DIV17
Outline: as §1

[7] = tested on: DIV30
Outline: as §1

[8] = tested on: Dd2
Outline: as §1

[9] = tested on: ECU
Outline: as §1

[10] = tested on: FAB9
Outline: as §1

[11] = tested on: GB4
Outline: as §1

[12] = tested on: HB3
Outline: as §1

[13] = tested on: ICS
Outline: as §1

[14] = tested on: JCK
Outline: as §1

[15] = tested on: N140
Outline: as §1

[16] = tested on: P93_24
Outline: as §1

[17] = tested on: P94_40
Outline: as §1

[18] = tested on: PAD
Outline: as §1

[19] = tested on: PC15
Outline: as §1

[20] = tested on: PC26
Outline: as §1

Measured: Potency

O=C(/C=C/c1ccccc1)NCCO
inactive: all assays above

N=c1ccn2c(n1)O[C@H]1[C@H](O)[C@@H](CO)O[C@H]12
not listed: [17]
inactive: all other assays above

O=C1CC[C@@H](C(=O)N2CSC[C@H]2C(=O)O)N1 ([pGlu]-[Thz]-OH)
inactive: all assays above

Nc1ccc(O)c(C(=O)O)c1
not listed: [16]
inactive: all other assays above

CCCOC(=O)c1ccc(O)cc1
inactive: all assays above

Cc1ccc(O)c(-n2nc3ccccc3n2)c1
inactive: all assays above

CC1(C)[C@@H](O)CC[C@]2(C)[C@H]3C(=O)C=C4[C@@H]5C[C@@](C)(C(=O)O)CC[C@]5(C)CC[C@@]4(C)[C@]3(C)CC[C@@H]12
inactive: all assays above

O=C(O)[C@H](O)[C@@H](O)[C@H](O)[C@H](O)CO
inactive: all assays above

Cc1ccccc1CNc1ncnc2c1ncn2C1OC(CO)C(O)C1O (stereo not drawn)
inactive: all assays above

CCOC(=O)c1ccccc1O
inactive: all assays above

O=C(O)/C=C/C(O)c1ccc(Cl)cc1 (stereo not drawn)
inactive: all assays above

CC(C(=O)O)c1ccc2c(c1)[nH]c1ccc(Cl)cc12 (stereo not drawn)
inactive: all assays above

C=CCN1C(=O)C(CC(C)C)NC1=S (stereo not drawn)
inactive: all assays above
